How the values were obtained:
[1] = target: Protein kinase C gamma type (Homo sapiens) (UniProt P05129); conditions: at 1 µM;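 further: each value is an averaged percent inhibition of the enzyme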
[2] = target: T1, Protein kinase C iota type (Homo sapiens) (UniProt P41743); conditions: at 0.1 µM
T1 sequence (whole entry): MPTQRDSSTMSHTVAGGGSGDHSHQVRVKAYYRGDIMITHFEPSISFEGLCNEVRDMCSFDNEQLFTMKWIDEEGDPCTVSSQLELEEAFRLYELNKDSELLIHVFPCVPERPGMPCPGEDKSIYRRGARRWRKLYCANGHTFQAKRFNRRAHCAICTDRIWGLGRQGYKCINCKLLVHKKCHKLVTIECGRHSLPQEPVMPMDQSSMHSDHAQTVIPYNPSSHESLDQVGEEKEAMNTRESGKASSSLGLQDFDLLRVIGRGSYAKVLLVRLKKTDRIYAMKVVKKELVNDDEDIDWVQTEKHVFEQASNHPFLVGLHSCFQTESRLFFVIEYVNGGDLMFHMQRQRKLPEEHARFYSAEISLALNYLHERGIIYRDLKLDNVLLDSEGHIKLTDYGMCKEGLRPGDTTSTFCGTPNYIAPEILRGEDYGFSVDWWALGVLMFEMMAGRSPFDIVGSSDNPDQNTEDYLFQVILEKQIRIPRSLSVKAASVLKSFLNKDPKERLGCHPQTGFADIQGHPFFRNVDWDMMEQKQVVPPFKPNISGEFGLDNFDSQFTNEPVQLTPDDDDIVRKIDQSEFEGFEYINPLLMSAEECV

[3] = target: T1, Protein kinase C iota type (Homo sapiens); conditions: at 1 µM
[4] = target: Protein kinase C theta type (Homo sapiens) (UniProt Q04759); conditions: at 0.1 µM
[5] = target: Protein kinase C theta type (Homo sapiens) (UniProt Q04759); conditions: at 1 µM
[6] = target: Protein kinase C beta type (Homo sapiens) (UniProt P05771); conditions: at 0.1 µM
[7] = target: Protein kinase C beta type (Homo sapiens) (UniProt P05771); conditions: at 1 µM
[8] = target: T2, Serine/threonine-protein kinase D1 (Homo sapiens) (UniProt Q15139); conditions: at 0.1 µM
T2 sequence (whole entry): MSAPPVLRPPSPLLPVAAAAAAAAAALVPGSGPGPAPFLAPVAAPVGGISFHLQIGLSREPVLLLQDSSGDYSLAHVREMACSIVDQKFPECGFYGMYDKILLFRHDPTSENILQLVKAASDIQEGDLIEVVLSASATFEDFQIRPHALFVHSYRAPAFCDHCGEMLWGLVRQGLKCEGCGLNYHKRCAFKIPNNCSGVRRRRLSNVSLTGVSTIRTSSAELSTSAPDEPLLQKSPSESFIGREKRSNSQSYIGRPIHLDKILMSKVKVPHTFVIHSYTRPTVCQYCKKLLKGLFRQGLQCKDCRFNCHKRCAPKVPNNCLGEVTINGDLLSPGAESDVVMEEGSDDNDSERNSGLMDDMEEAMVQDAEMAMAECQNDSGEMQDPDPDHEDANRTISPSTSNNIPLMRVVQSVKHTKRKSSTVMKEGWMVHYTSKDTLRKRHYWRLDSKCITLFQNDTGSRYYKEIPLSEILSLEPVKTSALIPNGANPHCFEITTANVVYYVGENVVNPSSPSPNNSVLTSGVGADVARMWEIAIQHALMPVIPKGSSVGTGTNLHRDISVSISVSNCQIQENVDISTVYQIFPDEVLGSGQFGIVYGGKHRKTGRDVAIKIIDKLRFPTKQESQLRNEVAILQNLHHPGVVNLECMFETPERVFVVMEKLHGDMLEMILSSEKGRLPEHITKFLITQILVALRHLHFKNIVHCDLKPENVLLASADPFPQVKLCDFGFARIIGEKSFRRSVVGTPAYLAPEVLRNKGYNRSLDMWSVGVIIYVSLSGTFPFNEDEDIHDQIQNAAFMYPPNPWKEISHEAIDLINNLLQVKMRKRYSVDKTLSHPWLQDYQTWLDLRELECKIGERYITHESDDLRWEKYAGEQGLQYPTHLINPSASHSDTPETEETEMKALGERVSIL

[9] = target: T2, Serine/threonine-protein kinase D1 (Homo sapiens); conditions: at 1 µM
[10] = target: T3, Serine/threonine-protein kinase D2 (Homo sapiens) (UniProt Q9BZL6); conditions: at 0.1 µM
T3 sequence (whole entry): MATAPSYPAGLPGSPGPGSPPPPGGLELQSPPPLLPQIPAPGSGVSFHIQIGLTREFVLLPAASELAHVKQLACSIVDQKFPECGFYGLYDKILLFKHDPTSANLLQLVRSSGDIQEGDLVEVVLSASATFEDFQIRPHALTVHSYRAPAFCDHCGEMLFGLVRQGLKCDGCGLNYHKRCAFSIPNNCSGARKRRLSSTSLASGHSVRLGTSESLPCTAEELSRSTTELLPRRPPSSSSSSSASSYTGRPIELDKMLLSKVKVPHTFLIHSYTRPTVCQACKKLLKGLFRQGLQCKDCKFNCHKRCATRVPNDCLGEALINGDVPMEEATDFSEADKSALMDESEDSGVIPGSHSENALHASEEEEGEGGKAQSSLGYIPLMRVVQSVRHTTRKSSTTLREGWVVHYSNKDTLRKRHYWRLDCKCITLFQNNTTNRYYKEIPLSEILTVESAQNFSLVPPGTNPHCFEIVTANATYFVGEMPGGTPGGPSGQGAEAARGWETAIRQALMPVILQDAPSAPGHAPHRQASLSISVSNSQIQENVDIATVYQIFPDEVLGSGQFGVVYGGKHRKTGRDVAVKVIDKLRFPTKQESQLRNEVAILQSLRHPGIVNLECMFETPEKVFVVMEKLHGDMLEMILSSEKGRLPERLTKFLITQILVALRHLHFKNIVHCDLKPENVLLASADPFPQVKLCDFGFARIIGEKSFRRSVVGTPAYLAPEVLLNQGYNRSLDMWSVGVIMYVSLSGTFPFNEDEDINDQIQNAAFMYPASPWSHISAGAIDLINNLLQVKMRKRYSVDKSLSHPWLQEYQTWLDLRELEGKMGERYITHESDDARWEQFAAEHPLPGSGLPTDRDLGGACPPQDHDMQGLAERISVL

[11] = target: T3, Serine/threonine-protein kinase D2 (Homo sapiens); conditions: at 1 µM
[12] = target: T4, Serine/threonine-protein kinase D3 (Homo sapiens) (UniProt O94806); conditions: at 0.1 µM
T4 sequence (whole entry): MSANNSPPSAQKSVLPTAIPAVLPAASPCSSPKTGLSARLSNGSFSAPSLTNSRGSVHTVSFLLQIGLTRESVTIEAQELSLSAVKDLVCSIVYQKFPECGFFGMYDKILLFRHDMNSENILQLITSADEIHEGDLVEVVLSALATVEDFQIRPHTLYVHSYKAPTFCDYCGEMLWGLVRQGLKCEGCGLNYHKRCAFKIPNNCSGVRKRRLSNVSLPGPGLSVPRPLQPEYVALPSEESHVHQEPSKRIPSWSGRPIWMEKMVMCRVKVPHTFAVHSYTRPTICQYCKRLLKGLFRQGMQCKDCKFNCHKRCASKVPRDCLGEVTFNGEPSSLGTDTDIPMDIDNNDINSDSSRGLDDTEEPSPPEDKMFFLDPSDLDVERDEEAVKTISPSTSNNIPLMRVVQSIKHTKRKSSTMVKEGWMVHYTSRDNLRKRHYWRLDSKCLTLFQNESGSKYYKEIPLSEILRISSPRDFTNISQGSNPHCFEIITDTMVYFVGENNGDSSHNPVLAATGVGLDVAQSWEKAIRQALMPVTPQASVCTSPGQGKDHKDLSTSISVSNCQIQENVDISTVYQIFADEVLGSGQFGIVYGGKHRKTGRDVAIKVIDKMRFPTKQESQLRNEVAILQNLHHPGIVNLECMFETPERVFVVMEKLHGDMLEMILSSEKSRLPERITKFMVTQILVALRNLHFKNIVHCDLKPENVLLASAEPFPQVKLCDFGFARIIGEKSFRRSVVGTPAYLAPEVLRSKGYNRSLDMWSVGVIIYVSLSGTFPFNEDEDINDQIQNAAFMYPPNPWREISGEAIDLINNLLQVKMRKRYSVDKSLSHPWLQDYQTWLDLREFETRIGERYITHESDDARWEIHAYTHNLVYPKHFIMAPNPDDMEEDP

[13] = target: T4, Serine/threonine-protein kinase D3 (Homo sapiens); conditions: at 1 µM
[14] = target: T5, cGMP-dependent protein kinase 1 (Homo sapiens) (UniProt Q13976); conditions: at 0.1 µM
T5 sequence (whole entry): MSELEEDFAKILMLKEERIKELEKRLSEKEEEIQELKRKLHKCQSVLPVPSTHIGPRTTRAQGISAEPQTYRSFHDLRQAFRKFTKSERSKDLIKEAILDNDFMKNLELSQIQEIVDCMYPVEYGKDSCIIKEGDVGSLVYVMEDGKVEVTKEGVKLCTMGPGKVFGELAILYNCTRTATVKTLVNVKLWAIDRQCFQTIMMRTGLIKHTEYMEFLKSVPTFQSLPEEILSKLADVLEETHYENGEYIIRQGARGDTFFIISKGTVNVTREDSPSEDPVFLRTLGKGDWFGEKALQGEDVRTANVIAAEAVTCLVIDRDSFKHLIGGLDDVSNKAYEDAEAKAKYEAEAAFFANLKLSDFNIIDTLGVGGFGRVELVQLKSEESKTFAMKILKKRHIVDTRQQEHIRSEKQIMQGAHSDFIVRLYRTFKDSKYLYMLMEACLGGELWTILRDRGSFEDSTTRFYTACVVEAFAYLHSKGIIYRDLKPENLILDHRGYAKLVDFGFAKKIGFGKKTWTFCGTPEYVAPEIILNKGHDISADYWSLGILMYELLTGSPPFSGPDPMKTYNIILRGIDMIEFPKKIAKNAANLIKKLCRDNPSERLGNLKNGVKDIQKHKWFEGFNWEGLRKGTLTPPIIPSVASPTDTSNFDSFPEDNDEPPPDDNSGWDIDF

[15] = target: T5, cGMP-dependent protein kinase 1 (Homo sapiens); conditions: at 1 µM
[16] = target: T6, cGMP-dependent protein kinase 2 (Homo sapiens) (UniProt Q13237); conditions: at 0.1 µM
T6 sequence (whole entry): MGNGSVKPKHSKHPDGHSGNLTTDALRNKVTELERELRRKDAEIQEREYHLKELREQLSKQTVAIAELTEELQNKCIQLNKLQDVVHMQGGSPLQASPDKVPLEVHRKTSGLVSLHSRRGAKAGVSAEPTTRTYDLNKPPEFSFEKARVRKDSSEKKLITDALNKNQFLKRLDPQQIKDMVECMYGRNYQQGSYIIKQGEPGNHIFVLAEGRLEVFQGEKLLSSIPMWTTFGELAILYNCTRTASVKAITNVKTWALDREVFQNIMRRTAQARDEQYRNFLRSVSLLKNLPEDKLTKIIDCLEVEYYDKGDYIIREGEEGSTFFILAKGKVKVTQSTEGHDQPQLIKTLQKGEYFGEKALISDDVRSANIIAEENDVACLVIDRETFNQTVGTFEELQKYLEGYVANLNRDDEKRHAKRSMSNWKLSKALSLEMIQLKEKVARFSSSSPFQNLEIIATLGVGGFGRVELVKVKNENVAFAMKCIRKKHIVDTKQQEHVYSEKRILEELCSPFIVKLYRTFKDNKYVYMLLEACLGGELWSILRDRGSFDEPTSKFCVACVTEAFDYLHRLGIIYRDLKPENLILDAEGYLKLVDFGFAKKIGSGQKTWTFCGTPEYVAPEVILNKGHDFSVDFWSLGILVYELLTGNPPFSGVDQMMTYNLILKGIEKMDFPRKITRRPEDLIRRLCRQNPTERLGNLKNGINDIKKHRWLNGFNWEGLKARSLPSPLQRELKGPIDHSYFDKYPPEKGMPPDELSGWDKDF

[17] = target: T6, cGMP-dependent protein kinase 2 (Homo sapiens); conditions: at 1 µM
[18] = target: T7, cAMP-dependent protein kinase catalytic subunit PRKX (Homo sapiens) (UniProt P51817); conditions: at 0.1 µM
T7 sequence (whole entry): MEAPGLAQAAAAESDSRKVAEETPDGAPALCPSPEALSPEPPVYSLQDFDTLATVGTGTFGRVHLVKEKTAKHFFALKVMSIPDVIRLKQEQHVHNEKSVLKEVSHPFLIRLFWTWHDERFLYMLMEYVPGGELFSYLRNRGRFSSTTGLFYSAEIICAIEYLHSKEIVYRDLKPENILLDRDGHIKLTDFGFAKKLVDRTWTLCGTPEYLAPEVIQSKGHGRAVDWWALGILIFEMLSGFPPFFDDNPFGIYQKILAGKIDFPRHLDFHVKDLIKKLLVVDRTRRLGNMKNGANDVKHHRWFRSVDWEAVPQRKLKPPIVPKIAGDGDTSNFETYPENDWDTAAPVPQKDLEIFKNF

[19] = target: T7, cAMP-dependent protein kinase catalytic subunit PRKX (Homo sapiens); conditions: at 1 µM
[20] = target: Rho-associated protein kinase 1 (Homo sapiens) (UniProt Q13464); conditions: at 0.1 µM;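 further: values are mean percent inhibition of ROCK1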
Sequence of Rho-associated protein kinase 1 (Homo sapiens) (Q13464 2-1354 limits assumed): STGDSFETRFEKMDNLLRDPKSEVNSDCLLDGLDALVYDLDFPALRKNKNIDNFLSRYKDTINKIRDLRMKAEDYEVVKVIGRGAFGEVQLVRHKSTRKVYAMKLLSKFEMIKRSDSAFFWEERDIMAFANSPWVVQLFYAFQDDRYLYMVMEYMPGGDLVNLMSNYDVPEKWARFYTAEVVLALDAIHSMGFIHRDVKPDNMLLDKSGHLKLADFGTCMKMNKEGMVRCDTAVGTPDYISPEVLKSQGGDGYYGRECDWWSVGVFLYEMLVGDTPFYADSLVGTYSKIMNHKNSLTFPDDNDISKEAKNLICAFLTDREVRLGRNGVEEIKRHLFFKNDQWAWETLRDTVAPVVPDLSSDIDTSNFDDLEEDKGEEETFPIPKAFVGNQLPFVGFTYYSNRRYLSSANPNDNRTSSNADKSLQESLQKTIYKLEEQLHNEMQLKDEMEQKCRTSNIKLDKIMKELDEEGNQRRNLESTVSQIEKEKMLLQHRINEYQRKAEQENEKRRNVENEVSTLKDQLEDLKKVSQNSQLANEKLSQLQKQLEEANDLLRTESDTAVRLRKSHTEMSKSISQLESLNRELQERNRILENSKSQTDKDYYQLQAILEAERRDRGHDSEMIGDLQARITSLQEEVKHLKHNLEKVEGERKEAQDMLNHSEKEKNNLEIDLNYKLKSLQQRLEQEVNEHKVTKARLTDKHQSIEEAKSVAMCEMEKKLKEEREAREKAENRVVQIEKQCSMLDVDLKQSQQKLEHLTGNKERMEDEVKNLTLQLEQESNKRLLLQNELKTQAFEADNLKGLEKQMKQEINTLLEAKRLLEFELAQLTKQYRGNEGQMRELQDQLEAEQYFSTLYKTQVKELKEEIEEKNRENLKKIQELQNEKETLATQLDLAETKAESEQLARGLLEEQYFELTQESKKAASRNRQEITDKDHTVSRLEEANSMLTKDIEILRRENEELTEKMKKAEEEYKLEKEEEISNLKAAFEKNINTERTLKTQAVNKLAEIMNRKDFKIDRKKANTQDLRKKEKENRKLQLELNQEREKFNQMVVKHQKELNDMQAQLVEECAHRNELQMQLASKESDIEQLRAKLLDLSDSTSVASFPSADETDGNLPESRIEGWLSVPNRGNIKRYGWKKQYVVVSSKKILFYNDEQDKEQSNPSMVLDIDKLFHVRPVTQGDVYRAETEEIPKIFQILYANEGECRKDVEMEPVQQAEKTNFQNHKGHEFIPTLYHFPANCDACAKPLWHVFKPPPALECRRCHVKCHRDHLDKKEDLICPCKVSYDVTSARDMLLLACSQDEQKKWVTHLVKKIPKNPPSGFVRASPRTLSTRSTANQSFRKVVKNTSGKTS

Sequence of Protein kinase C theta type (Homo sapiens) (Q04759 whole entry, looked up): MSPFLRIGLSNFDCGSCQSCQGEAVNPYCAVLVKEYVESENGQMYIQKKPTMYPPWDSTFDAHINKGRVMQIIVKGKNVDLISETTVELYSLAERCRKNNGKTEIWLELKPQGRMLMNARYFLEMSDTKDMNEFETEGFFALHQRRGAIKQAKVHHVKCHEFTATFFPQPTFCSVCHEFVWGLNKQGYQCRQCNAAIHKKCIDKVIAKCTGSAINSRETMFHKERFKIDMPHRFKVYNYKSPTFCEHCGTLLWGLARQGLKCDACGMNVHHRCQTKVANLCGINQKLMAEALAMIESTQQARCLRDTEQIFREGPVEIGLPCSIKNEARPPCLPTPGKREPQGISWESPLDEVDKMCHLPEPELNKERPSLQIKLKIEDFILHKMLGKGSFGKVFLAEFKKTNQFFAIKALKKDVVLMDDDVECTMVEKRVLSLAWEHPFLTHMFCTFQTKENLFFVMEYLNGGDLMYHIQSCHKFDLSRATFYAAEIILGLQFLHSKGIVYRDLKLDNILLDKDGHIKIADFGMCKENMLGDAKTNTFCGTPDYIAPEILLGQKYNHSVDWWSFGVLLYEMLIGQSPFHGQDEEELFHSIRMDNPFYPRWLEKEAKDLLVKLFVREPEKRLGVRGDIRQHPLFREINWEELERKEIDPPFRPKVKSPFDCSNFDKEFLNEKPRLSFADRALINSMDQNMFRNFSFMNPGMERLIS
Sequence of Protein kinase C beta type (Homo sapiens) (P05771 2-671 limits assumed): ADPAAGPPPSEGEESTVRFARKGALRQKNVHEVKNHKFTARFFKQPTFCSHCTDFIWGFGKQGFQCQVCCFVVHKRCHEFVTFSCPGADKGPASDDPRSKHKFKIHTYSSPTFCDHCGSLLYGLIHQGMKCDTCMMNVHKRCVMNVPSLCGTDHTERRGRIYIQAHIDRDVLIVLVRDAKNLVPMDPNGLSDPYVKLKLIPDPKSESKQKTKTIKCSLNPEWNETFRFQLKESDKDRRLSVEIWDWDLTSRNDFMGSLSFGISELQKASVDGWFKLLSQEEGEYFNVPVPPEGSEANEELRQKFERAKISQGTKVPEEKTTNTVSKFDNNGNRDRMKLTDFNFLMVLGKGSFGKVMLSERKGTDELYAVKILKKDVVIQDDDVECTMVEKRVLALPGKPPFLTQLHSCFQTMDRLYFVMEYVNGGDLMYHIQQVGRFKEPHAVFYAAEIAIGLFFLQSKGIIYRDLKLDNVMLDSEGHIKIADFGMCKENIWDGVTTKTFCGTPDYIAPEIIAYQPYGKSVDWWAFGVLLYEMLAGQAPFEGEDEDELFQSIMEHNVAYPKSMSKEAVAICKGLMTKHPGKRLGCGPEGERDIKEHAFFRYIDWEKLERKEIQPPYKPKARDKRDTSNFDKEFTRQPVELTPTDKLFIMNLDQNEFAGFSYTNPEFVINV

Structure (SMILES)	inhibition [1] [%]	inhibition [2] [%]	inhibition [3] [%]	inhibition [4] [%]	inhibition [5] [%]	inhibition [6] [%]	inhibition [7] [%]	inhibition [8] [%]	inhibition [9] [%]	inhibition [10] [%]	inhibition [11] [%]	inhibition [12] [%]	inhibition [13] [%]	inhibition [14] [%]	inhibition [15] [%]	inhibition [16] [%]	inhibition [17] [%]	inhibition [18] [%]	inhibition [19] [%]	inhibition [20] [%]
CN1CCN(C(=O)c2ccc(NC(=O)Nc3ccc(N(C)c4ccnc(Nc5ccc(CS(C)(=O)=O)cc5)n4)cc3)cc2)CC1	2.89	-0.67	-0.1	1.17	1.43	1.51	2.4	2.19	6.28	2.12	3.43	1.06	3.69	1.76	3.23	1.26	1.71	1.71	0.77	2.82
NS(=O)(=O)c1cccc(Nc2cc(-c3ccc(F)cc3)n[nH]2)c1	2.43	1.19	0.46	3.52	8.77	1.7	3.53	-0.81	4.04	2.47	3.29	2.9	3.78	2.36	5.63	4.45	6.86	6.02	9.4	1.22
COc1cccc(-n2nc(C)c3c(N/N=C(\C)c4ccncc4)ncnc32)c1	-0.03	-1.18	-0.8	-0.03	-0.11	0.75	0.46	0.01	0.3	0.82	-1.17	-0.64	0.59	0.03	0.55	0.35	-0.19	-0.2	-1.17	-1.53

Reference: ChEMBL document CHEMBL1961873, “Compounds: GSK PKIS; Assays: Nanosyn kinase panel” (2012)
